Results published in PubChem BioAssay AID1654 (Sanford-Burnham Center for Chemical Genomics, 2009).
Screen size: about 290,000 compounds; about 1,500 (0.52%) were called active. What follows is part of a selection rich in actives, with near analogues and random picks from the rest. Values without a mark were called inactive. No stated cut-off is given here; in the data, active means inhibition above about 50%; inactive means the rest.

Target: Dual specificity protein phosphatase 3 (Homo sapiens) (UniProt P51452)
Experiment: VHR1 phosphatase inhibitors, primary screen, biochemical, absorbance, uHTS (AID 1654)
Details: recombinant VHR phosphatase, pNPP absorbance, at 13.3 µM, hits give high values

Sequence of Dual specificity protein phosphatase 3 (Homo sapiens) (P51452 whole entry, looked up): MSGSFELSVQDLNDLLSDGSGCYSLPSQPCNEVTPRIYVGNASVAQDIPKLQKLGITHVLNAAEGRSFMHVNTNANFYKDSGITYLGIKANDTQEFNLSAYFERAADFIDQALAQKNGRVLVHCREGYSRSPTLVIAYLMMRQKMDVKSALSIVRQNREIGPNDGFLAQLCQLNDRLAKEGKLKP

| Compound | inhibition |
| --- | --- |
| CCOc1cccc(-c2nnc(SCC(=O)NC3CC3)n2C)c1 | 24% |
| COc1ccc(CNC(=O)CN(c2ccc(OC)c(Cl)c2)S(=O)(=O)c2ccc(C)cc2)cc1 | 59.1% (active) |
| COc1ccc(N(CC(=O)N2CCOCC2)S(=O)(=O)c2ccccc2)cc1Cl | 18.1% |
| O=C(COC(=O)C1CC2C=CC1C2)Nc1ccccc1 (configuration not stated) | -9.6% |
| COc1cc(C(=S)NCc2ccccc2)cc(Br)c1O | 25.9% |
| Cc1ccccc1NC(=O)CN1C(=O)N/C(=C\c2cccn2-c2cccc(C(=O)O)c2)C1=O | 35.6% |
| COc1ccc(S(=O)(=O)N2CCC(C(=O)N3CCc4ccccc4C3)CC2)cc1OC | 11.7% |
| CCCC(C)NC(=O)C1CCN(C(=O)C2CC(=O)N(c3ccc(C)cc3)C2)CC1 (configuration not stated) | 13% |
| CC(C)CCNC(=O)C1CCCN(S(=O)(=O)c2ccc(F)cc2)C1 (configuration not stated) | 53.4% (active) |
| Cc1cc(C)c(S(=O)(=O)N(C)CC(=O)NCC2CCCO2)c(C)c1 (configuration not stated) | 20.6% |
| COc1ccc(N2CCC(N3CCN(C)C(CCO)C3)CC2)cc1 (configuration not stated) | 6.5% |
| O=C(CNC(=O)c1cccnc1)N/N=C/c1cc(Br)c(O)c(Br)c1 | 52.6% (active) |
| CC(=O)c1ccc(S(=O)(=O)NCc2nnnn2-c2ccccc2)cc1 | -9.1% |
| Cn1c(CCc2ccccc2)nnc1SCC(N)=O | 2.3% |
| CC(=O)N1CCc2cc(S(=O)(=O)NC3CCCCC3)ccc21 | -7.7% |
| CCOCCCNCc1cc(Br)ccc1OCC | 3% |
| CC(C)=CCCC1(C)C=Cc2c(ccc3c2[nH]c2cc(O)c(C)cc23)O1 (configuration not stated) | 16.5% |
| CCc1ccc(N2CC(C(=O)NC3=NCCS3)CC2=O)cc1 (configuration not stated) | 54.4% (active) |
| C#CC(CCN1CCCCC1)(OC)c1ccccc1 (configuration not stated) | 5.2% |
| CCOC(=O)c1cc(S(=O)(=O)NCCc2ccc(OC)c(OC)c2)cn1C | 55.6% (active) |
| Cc1sc2ncn(CC(=O)NCCN(C)C)c(=O)c2c1S(=O)(=O)N1CCC(C)CC1 | 5.1% |

| Compound | inhibition |
| --- | --- |
| COc1ccc(NC2CCCN(C(=O)c3ccncc3)C2)cc1 (configuration not stated) | 54.2% (active) |
| COc1cc2c(cc1OC)CN(C(=O)c1cc(S(=O)(=O)N3CCCCC3)ccc1Cl)CC2 | 8.6% |
| O=C1CCC(C(=O)N2CCCCO2)CN1Cc1cccc(C(F)(F)F)c1 (configuration not stated) | 23.9% |
| Cn1c(CCNS(=O)(=O)c2ccc(F)cc2)nnc1SCc1cccnc1 | 17% |
| CCc1ccc2nc3sc(C(=O)Nc4nnc(CC)s4)c(N)c3cc2c1 | 52.7% (active) |
| CCOc1ccc2[nH]c(=O)c(CN(CCCO)S(=O)(=O)c3ccc(F)cc3)cc2c1 | 39.4% |
| COc1cccc(CNCc2ccc3c(c2)OCO3)c1 | 3.6% |
| CCCn1cc(S(=O)(=O)c2ccc(C)cc2)c(=O)c2cc(OCC)ccc21 | -25.6% |
| CCCCNC(=O)C1CCCN(S(=O)(=O)c2ccc(S(=O)(=O)NCC(C)C)cc2)C1 (configuration not stated) | 6.5% |
| N#Cc1ccccc1CN1C(=O)S/C(=C/c2cccn2-c2cccc(C(=O)O)c2)C1=O | 50.3% (active) |
| CCc1ccccc1NC(=O)/C(=C/c1ccccc1)c1ccccc1 | -11.5% |
| Cc1ccc(CS(=O)(=O)CCC(=O)NCc2ccc(F)cc2)cc1 | 57.9% (active) |
| CCOC(=O)c1c(S(=O)(=O)Nc2ccc(CN3CCC(C)CC3)cc2)c(C)n(C)c1C | -22.3% |
| CSc1ncccc1C(=O)OCC(=O)N1CCOCC1 | 39.8% |
| COc1cc(C(=O)NCc2ccc(-n3cccc3)cc2)cc(OC)c1OC | 33.3% |
| CC1CCC2(CC1)NC(=O)N(CC(=O)c1ccc3c(c1)OCO3)C2=O (configuration not stated) | 5.4% |
| Cc1cc(NC(=O)[C@H](C)NC(=O)c2ccco2)ccc1Br | 10% |
| O=C1Nc2cc(C(=O)N3CCN(c4ccc(F)cc4)CC3)ccc2NC1CSCc1cccc(F)c1 (configuration not stated) | -24.2% |
| Cc1ccc(S(=O)(=O)N2CCC(C(=O)N[C@@H](C)C(=O)NCCc3ccccc3)CC2)cc1 | 6.2% |
| COc1ccc(CN(C)C(=S)Nc2ccc(Cl)cc2Cl)cc1 | -0.1% |
| Cc1cc(C)c(S(=O)(=O)c2ccc(F)cc2C)c(=O)[nH]1 | -16.2% |

| Compound | inhibition |
| --- | --- |
| COc1ccc(S(=O)(=O)N(CC(=O)NCc2ccco2)c2ccc(F)cc2)cc1 | -4.2% |
| N=c1oc2ccccc2cc1C(=O)NCc1ccccc1 | -2.5% |
| COc1ccc(CCc2nc(-c3cccs3)no2)cc1 | -3.6% |
| Cc1ccccc1NS(=O)(=O)CCCCC(Cl)(Cl)Cl | 15.4% |
| CN(CC(=O)Nc1ccc(F)cc1)C(=O)c1ccc(-c2ccc(Cl)cc2)o1 | 16.7% |
| Cc1cc(N2C(=O)C(O)=C(C(=O)c3ccc(C)o3)C2c2ccc(OCc3ccccc3)cc2)no1 (configuration not stated) | 12.3% |
| CC(=O)N1c2ccc(S(=O)(=O)N3CCC(C(=O)NCc4ccc(F)cc4)CC3)cc2CC1C (configuration not stated) | 34.4% |
| CCOc1ncccc1C(=O)N(CC)CC(=O)Nc1ccc(NC(C)=O)cc1 | 1.3% |
| CCc1ccc(OCC(=O)OC(C)C(=O)NC2CC2)cc1 (configuration not stated) | 5% |
| Cc1ccc(C)c(S(=O)(=O)Nc2cc(C)on2)c1 | 16.3% |
| CCc1ccc(NC(=O)Cn2nnc(C(=O)NCc3ccc(OC)cc3)c2N)cc1 | -1.9% |
| CC(Sc1nnc(-c2ccccc2F)n1C1CC1)C(N)=O (configuration not stated) | 11.3% |
| CCn1c(=O)c(=O)n(CC)c2cc(S(=O)(=O)N3CCc4ccccc43)ccc21 | 50.3% (active) |
| Nc1nonc1-n1nnc(C(=O)N/N=C\c2ccncc2)c1CN1CCCCC1 | 13% |
| CCc1nnc(NC(=O)c2sc3nc(C)cc(COC)c3c2N)s1 | 3.9% |
| CCOc1ccccc1OCCCNCc1ccccc1 | 59.7% (active) |
| CCn1c(C(O)c2cc(OC)ccc2OC)nc2ccccc21 (configuration not stated) | -40.5% |
| Cc1ccc(CSc2nnc(-c3cnccn3)n2C)cc1 | 21.3% |
| COc1cc2c(cc1OC)C(C)N(S(=O)(=O)c1cnc(Cl)c(Cl)c1)CC2 (configuration not stated) | 51.2% (active) |
| COc1cc(C(=O)N2CCN(C3CCC(C)CC3)CC2)cc(OC)c1OC (configuration not stated) | 16.6% |
